{"source": "the supplement of paper PMC4466140", "experiment_in_all_cases": "SPOT peptide array binding signal intensity (averaged, normalized) (arbitrary units (background-subtracted, floor 0; scale differs between SH3 domains)); higher = stronger binding of the SH3 domain to the peptide", "key": {"[1]": {"molecular_target": "AgAbp1", "in_short": "(§1)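 GST-fused SH3 domains from four yeast species were expressed in E. coli BL21(DE3), purified on glutathione Sepharose and incubated at 10 μg/ml overnight at 4°C in TBS-based blocking buffer on cellulose membranes carrying synthetic 15-mer peptides, with cysteines replaced by serines. Bound protein was detected with anti-GST antibody, an HRP anti-mouse secondary and luminol, then imaged and quantified with Genespotter. Binding signal is the normalized, background-subtracted spot intensity averaged over replicates, in arbitrary units that differ between domains.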"}, "[2]": {"molecular_target": "AgBbc1", "in_short": "as §1"}, "[3]": {"molecular_target": "AgBem1-D1", "in_short": "as §1"}, "[4]": {"molecular_target": "AgBzz1-D1", "in_short": "as §1"}, "[5]": {"molecular_target": "AgBzz1-D2", "in_short": "as §1"}, "[6]": {"molecular_target": "AgCyk3", "in_short": "as §1"}, "[7]": {"molecular_target": "AgFus1", "in_short": "as §1"}, "[8]": {"molecular_target": "AgHof1", "in_short": "as §1"}, "[9]": {"molecular_target": "AgHse1", "in_short": "as §1"}, "[10]": {"molecular_target": "AgLsb1", "in_short": "as §1"}, "[11]": {"molecular_target": "AgLsb4", "in_short": "as §1"}, "[12]": {"molecular_target": "AgMyo5", "in_short": "as §1"}, "[13]": {"molecular_target": "AgNbp2", "in_short": "as §1"}, "[14]": {"molecular_target": "AgRvs167", "in_short": "as §1"}, "[15]": {"molecular_target": "AgSho1", "in_short": "as §1"}, "[16]": {"molecular_target": "AgSla1-D1-D2", "in_short": "as §1"}, "[17]": {"molecular_target": "AgSla1-D3", "in_short": "as §1"}, "[18]": {"molecular_target": "CaAbp1-D1", "in_short": "as §1"}, "[19]": {"molecular_target": "CaAbp1-D2", "in_short": "as §1"}, "[20]": {"molecular_target": "CaBbc1", "in_short": "as §1"}, "[21]": {"molecular_target": "CaBem1-D1", "in_short": "as §1"}, "[22]": {"molecular_target": "CaBzz1-D1", "in_short": "as §1"}, "[23]": {"molecular_target": "CaBzz1-D2", "in_short": "as §1"}, "[24]": {"molecular_target": "CaCyk3", "in_short": "as §1"}, "[25]": {"molecular_target": "CaFus1", "in_short": "as §1"}, "[26]": {"molecular_target": "CaHof1", "in_short": "as §1"}, "[27]": {"molecular_target": "CaHse1", "in_short": "as §1"}, "[28]": {"molecular_target": "CaLsb1", "in_short": "as §1"}, "[29]": {"molecular_target": "CaLsb4", "in_short": "as §1"}, "[30]": {"molecular_target": "CaMyo5", "in_short": "as §1"}, "[31]": {"molecular_target": "CaNbp2", "in_short": "as §1"}, "[32]": {"molecular_target": "CaRvs167", "in_short": "as §1"}, "[33]": {"molecular_target": "CaRvs167-3", "in_short": "as §1"}, "[34]": {"molecular_target": "CaSho1", "in_short": "as §1"}, "[35]": {"molecular_target": "CaSla1-D1-D2", "in_short": "as §1"}, "[36]": {"molecular_target": "CaSla1-D3", "in_short": "as §1"}, "[37]": {"molecular_target": "ScAbp1", "in_short": "as §1"}}}
{"binder": "NNQRRKPLLLNIGDH", "values": [{"measurement": "SPOT peptide array binding signal intensity", "setting": "[1]", "value": 108}, {"measurement": "SPOT peptide array binding signal intensity", "setting": "[2]", "value": "≤ 0"}, {"measurement": "SPOT peptide array binding signal intensity", "setting": "[3]", "value": "≤ 0"}, {"measurement": "SPOT peptide array binding signal intensity", "setting": "[4]", "value": "≤ 0"}, {"measurement": "SPOT peptide array binding signal intensity", "setting": "[5]", "value": 54}, {"measurement": "SPOT peptide array binding signal intensity", "setting": "[6]", "value": 0.5}, {"measurement": "SPOT peptide array binding signal intensity", "setting": "[7]", "value": 305}, {"measurement": "SPOT peptide array binding signal intensity", "setting": "[8]", "value": 6}, {"measurement": "SPOT peptide array binding signal intensity", "setting": "[9]", "value": 1660}, {"measurement": "SPOT peptide array binding signal intensity", "setting": "[10]", "value": "≤ 0"}, {"measurement": "SPOT peptide array binding signal intensity", "setting": "[11]", "value": "≤ 0"}, {"measurement": "SPOT peptide array binding signal intensity", "setting": "[12]", "value": 1}, {"measurement": "SPOT peptide array binding signal intensity", "setting": "[13]", "value": 68.5}, {"measurement": "SPOT peptide array binding signal intensity", "setting": "[14]", "value": 5.67}, {"measurement": "SPOT peptide array binding signal intensity", "setting": "[15]", "value": 24.5}, {"measurement": "SPOT peptide array binding signal intensity", "setting": "[16]", "value": 175}, {"measurement": "SPOT peptide array binding signal intensity", "setting": "[17]", "value": 5.5}, {"measurement": "SPOT peptide array binding signal intensity", "setting": "[18]", "value": 330}, {"measurement": "SPOT peptide array binding signal intensity", "setting": "[19]", "value": 458}, {"measurement": "SPOT peptide array binding signal intensity", "setting": "[20]", "value": "≤ 0"}, {"measurement": "SPOT peptide array binding signal intensity", "setting": "[21]", "value": "≤ 0"}, {"measurement": "SPOT peptide array binding signal intensity", "setting": "[22]", "value": "≤ 0"}, {"measurement": "SPOT peptide array binding signal intensity", "setting": "[23]", "value": "≤ 0"}, {"measurement": "SPOT peptide array binding signal intensity", "setting": "[24]", "value": 1.5}, {"measurement": "SPOT peptide array binding signal intensity", "setting": "[25]", "value": 1030}, {"measurement": "SPOT peptide array binding signal intensity", "setting": "[26]", "value": "≤ 0"}, {"measurement": "SPOT peptide array binding signal intensity", "setting": "[27]", "value": 21}, {"measurement": "SPOT peptide array binding signal intensity", "setting": "[28]", "value": 0.5}, {"measurement": "SPOT peptide array binding signal intensity", "setting": "[29]", "value": "≤ 0"}, {"measurement": "SPOT peptide array binding signal intensity", "setting": "[30]", "value": "≤ 0"}, {"measurement": "SPOT peptide array binding signal intensity", "setting": "[31]", "value": 528}, {"measurement": "SPOT peptide array binding signal intensity", "setting": "[32]", "value": 12}, {"measurement": "SPOT peptide array binding signal intensity", "setting": "[33]", "value": 35.8}, {"measurement": "SPOT peptide array binding signal intensity", "setting": "[34]", "value": 420}, {"measurement": "SPOT peptide array binding signal intensity", "setting": "[35]", "value": "≤ 0"}, {"measurement": "SPOT peptide array binding signal intensity", "setting": "[36]", "value": 2.25}, {"measurement": "SPOT peptide array binding signal intensity", "setting": "[37]", "value": 442}]}
